These entries were drawn from the full list.
aSyn UTR act – Activators via SNCA 5'UTR binding, MLPCN; activity score, % (tested at 7.5 µM), hits read low; hit rate 7.1% among 300,000; AID 1814; alpha-synuclein 5'UTR reporter, activators screen; in the data active means activity score below about -60%
Active calls of the source: *.

SMILES	aSyn UTR act
Cc1ccccc1S(=O)(=O)Cc1ccc(C(=O)N2CCN(c3cccc(C)c3C)CC2)o1	101
c1cncc(-c2noc(-c3ccco3)n2)c1	-91*
Cc1nonc1NC(=O)CSc1nc2c(C)cccc2cc1C#N	-98*
Cc1cccc(C)c1OCc1cc(C(=O)N2CC3C[C@@H]4CC2C[C@H](C3)C4)no1	-117*
CCC(C)(C)C(=O)Nc1nnc(CCc2ccccc2)s1	-141*
S=C(NNc1ccc2ccccc2c1)NC1CCCCC1	-217*
COc1cc(/C=N/NC(=O)c2ccc(O)cc2)ccc1OCC(=O)Nc1cccc([N+](=O)[O-])c1	-82*
Cc1nc2ccc(NC(=O)N(C(C)C)C(C)C)cc2s1	-90*
COc1cc2c(cc1OC)CN(C(=O)c1cc3ccccc3oc1=O)CC2	-99*
Cc1ccccc1/C=C\c1nc2ccccc2c(=O)[nH]1	-142*
CC(C)(C)c1ccc(OCc2nc(-c3ccccn3)no2)c(Br)c1	-190*
Cc1cccc(NC(=O)c2ccc(CN3CCN(Cc4ccccc4)CC3)cc2)c1	-77*
COC(=O)c1ccc(S(=O)(=O)N2CCc3ccccc32)cc1	-96*
COc1ccc(SCC(=O)c2cc(C)c(OC(=S)N(C)C)c(C)c2)cc1	-82*
Cc1ccccc1OCCC(=O)Nc1ccc2c(C)cc(=O)oc2c1	-64*
O=C(Nc1nnc(C2CC2)s1)c1cccs1	-74*
COc1cccc(-c2ccc(C#N)c(OC(=O)c3c(Cl)cccc3Cl)n2)c1	-74*
Cc1cc(NCc2ccccc2)n2ncc(-c3ccccc3)c2n1	-72*
O=C(Nc1cccc(Cl)c1)Nc1ccc2nccnc2c1	-163*
COC(=O)c1sc(NC(=S)NC(=O)c2ccccc2C)nc1C	-93*
Cc1ccc2nc(NC(=O)[C@H](C)N3C(=O)C4CC=CCC4C3=O)sc2c1 (some centres not stated)	63
Cc1cc(N(C)/N=C/c2ccccc2O)nc(-c2ccccc2O)n1	-97*
O=C(CCN1C(=O)/C(=C/c2ccccc2Cl)SC1=S)NC1C=CS(=O)(=O)C1 (configuration not stated)	-71*
Cc1ccc2c(c1)C(c1ccncc1)=NNC(c1ccccc1)=N2	-127*
CC(C)Oc1cccc(C(=O)NC2=NCCS2)c1	-96*
SMILES	aSyn UTR act
O=c1oc2ccc3ccccc3c2cc1-c1nc2ccccc2o1	-87*
O=C(O)c1ccc(N/N=C/c2ccc(F)c(F)c2)cc1	-73*
Cc1ccc(NC(=O)N/C=C/c2ccc(Cl)cc2)cc1	-94*
O=c1c2ccccc2nc(COc2ccccc2)n1/N=C/c1ccco1	-86*
CC1CC(C)CN(S(=O)(=O)c2ccc(C(=O)Nc3nnc(-c4cccs4)o3)cc2)C1 (configuration not stated)	60
CNc1oc(-c2ccc(Cl)cc2)nc1C#N	-173*
Cc1ccc(NC2=C/C(=N/S(=O)(=O)c3cccs3)c3ccccc3C2=O)cc1C	-155*
Cc1nn(-c2ccc(Cl)cc2)c(=O)c2ccccc12	-85*
Cc1cc(NC(=O)CSc2nc3ccsc3c(=O)n2Cc2ccccn2)n[nH]1	-79*
O=C(Nc1cc2ccccc2oc1=O)c1ccccc1	74
COc1ccc(C(=O)NC(=S)NNC(=O)c2cnccn2)cc1OC	90
O=C(N/N=C/c1ccc([N+](=O)[O-])o1)c1cc(-c2ccncc2)nc2ccccc12	-67*
COc1cccc(NC(=O)c2ccn(C)n2)c1	-73*
Cc1ccc(N=Nc2c(N)n(-c3ccccc3)[nH]c2=O)cc1	-154*
Cc1cccc2c1ncc1c(=O)n(-c3ccccc3)[nH]c12	-146*
O=C(N/N=C/c1c(O)ccc2ccccc12)c1cccnc1	93
O=C1/C(=C/c2ccco2)CCc2ccccc21	-140*
Cc1ccc(-c2cc(C(=O)NC3=NCCS3)c3ccccc3n2)cc1C	-168*
CCc1ccc(NC(=O)c2ccccc2NC(=O)C2CCCO2)cc1 (configuration not stated)	-244*
CS(=O)(=O)N1N=C(c2ccc(Cl)cc2)CC1c1cccs1 (configuration not stated)	-178*
Cc1ccc(NC(=O)c2nc3nccc(C)n3n2)c(C)c1	-64*
CC1CCCCN1C(=O)CSc1nnc(-c2ccccc2O)o1 (configuration not stated)	-84*
O=C(Nc1nc2c(Cl)cccc2s1)c1ccc([N+](=O)[O-])o1	-80*
CCOC(=O)c1ccc(N2CN(CC)CNC2=S)cc1	64
Cc1c(CCC(=O)N[C@@H](C)C(=O)O)c(=O)oc2cc3oc4c(c3cc12)CCCC4	71
SMILES	aSyn UTR act
O=C(Nc1cccnc1)c1noc2c1CCCC2	-115*
Cc1cc(O)ccc1Nc1nc(-c2cccs2)cs1	-101*
COc1ccc(C(=O)Nc2nc3cc4c(cc3s2)OCCO4)c(OC)c1	-63*
CCOCCOC(=O)C1=C(C)Nc2ccc(C)cc2S1	-92*
COc1ccc(Nc2oc(-c3cccs3)nc2C#N)cc1	-171*
COc1ccc(C2=NN(CN3C(=O)C(=O)c4ccccc43)C(c3cccc([N+](=O)[O-])c3)C2)cc1 (configuration not stated)	-70*
COc1ccc(C(=O)Nc2ccc(/C(C)=N/NC(=O)c3ccccc3O)cc2)cc1OC	-69*
O=[N+]([O-])c1cccnc1NCCc1ccccc1	-159*
C=CCOc1ccc(/C(O)=C2/C(=O)C(=O)N(CCCn3ccnc3)C2c2cccs2)cc1 (configuration not stated)	-82*
CCn1c(O)c(N=Nc2ccc3ccccc3n2)c2ccccc21	-143*
Cc1ccc2nc(NC(=O)COC(=O)c3ccncc3)sc2c1	-118*
CC(=O)NC1Sc2ccccc2N=C1c1ccccc1 (configuration not stated)	-181*
CN(/N=C/c1cc(Br)cc(Br)c1O)c1cccc(C(F)(F)F)n1	70
Cc1cccc(CSc2nnc(-c3ccccn3)n2N)c1	-69*
COc1ccccc1-c1nc(-c2ccc(C)nc2OC)no1	-114*
CCCn1c(O)c(N=Nc2ccc3ccccc3n2)c2ccccc21	-177*
Cc1cc(C(=O)Nc2sc(C)c(C)c2C#N)no1	-170*
Cc1ccc(OCCNC(=O)c2ccc(C)cc2)cc1	-148*
CCC(=O)Nc1cnc(NC(=O)c2cccc(F)c2)cc1C	-107*
CSc1ccc(CNc2ccccn2)cc1	-100*
COc1cccc(N2CCN(c3cnc4ccccc4n3)CC2)c1	-116*
Cc1ccccc1-c1nc(-c2ccc(NC(=O)c3cccs3)cc2)no1	-187*
Cn1ncc(SCc2ccccc2)c(Cl)c1=O	-64*
COc1cccc(Nc2ncnc3sc(C)cc23)c1	-126*
CCOC(=O)Cc1csc(NC(=O)c2cccs2)n1	-176*
SMILES	aSyn UTR act
O=C(O)c1ccc(-c2nnc(-c3cccc(Br)c3)o2)cc1	-202*
CCOC(=O)C(Nc1ccc2ccccc2c1)C(=O)OCC	-138*
OCCNc1c2ccccc2nc2ccccc12	-167*
O=C(NCc1ccccc1Cl)c1cc2ccccc2oc1=O	-144*
O=C(Nc1ccccc1)N1CC=C(c2ccc(F)cc2)CC1	-167*
N/C(=N\OC(=O)c1ccccc1Br)c1ccc([N+](=O)[O-])cc1	-103*
CCOC(=O)CN1C(=O)S/C(=C/c2ccc3c(c2)n(C)c(=O)n3C)C1=O	-155*
COc1ccc(CC(=O)Nc2ccc(-c3ccc4nnc(C)n4n3)cc2)cc1OC	-75*
CCN(CC)c1ccc(Nc2cc3n(c(=O)n2)CCc2cc(OC)c(OC)cc2-3)cc1	74
COC(=O)c1sccc1NC(=O)COc1ccc(Cl)cc1Cl	-162*

Source: PubChem BioAssay
